Experimental data from PubChem BioAssay (Tox21).
Results filed as inconclusive are left out. The source made the active and inactive calls. Unless noted, calls come from the whole dose curve; as a rule, active = well fitted curve in the direction sought with a large enough effect in the repeat runs; inconclusive = weak or mixed curves; inactive = no such curve, though single readings can be large; an effect the other way counts as inactive or inconclusive.

Experiments:
[1] = qHTS assay to identify aromatase inhibitors - cell viability counter screen (AID 743084);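 note: cells stimulated with testosterone during compound exposure; nearly all actives have a fitted effect of over 55% in size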
[2] = molecular target: Aryl hydrocarbon receptor (Homo sapiens) (UniProt P35869); assay: qHTS assay to identify small molecule that activate the aryl hydrocarbon receptor (AhR) signaling pathway (AID 743085);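 note: HG2L7.5c1 human HepG2 liver cells with stably integrated DRE-driven firefly reporter; series mostly up to about 70 µM; nearly all actives have a fitted effect of over 15% in size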
Summary of the method: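 Cell line HG2L7.5c1 (human hepatoma, 20× DRE-luc). Plated, 5 h 37C, compound/DMSO added, 24 h 37C. CellTiter-Fluor 30 min 37C → fluorescence; then ONE-Glo 30 min RT → luminescence.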

[3] = qHTS assay to identify small molecule that activate the aryl hydrocarbon receptor (AhR) signaling pathway - cell viability counter screen (AID 743086);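 note: HepG2 liver cells carrying the AhR DRE luciferase reporter; series mostly up to about 70 µM; nearly all actives have a fitted effect of over 45% in size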
Summary of the method: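 Cytotoxicity counter screen: CellTiter-Fluor signal (30 min, 37 C) in 4000 HepG2 cells/well carrying the DRE-luciferase reporter, following 24 h compound exposure at 37 C.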

[4] = qHTS assay to identify small molecule antagonists of the peroxisome proliferator-activated receptor gamma (PPARg) signaling pathway - cell viability counter screen (AID 743194); note: nearly all actives have a fitted effect of over 55% in size
Summary of the method: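 Viability was measured as CellTiter-Glo luminescence in GeneBLAzer PPARg UAS-bla HEK293H cells. These cells had been exposed 17 h at 37 C to compounds together with rosiglitazone at 50 nM final, with the beta-lactamase readout taken in the same wells.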

[5] = qHTS assay for small molecule agonists of the antioxidant response element (ARE) signaling pathway - cell viability counter screen (AID 743203; calls by dose curve; note: nearly all actives have a fitted effect of over 55% in size)
Summary of the method: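 Cells (ARE-bla HepG2, 2,000/well) receive DMSO-dissolved compounds after a 5 hrs rest. Plates incubate 16 hrs at 37C/5% CO2. CellTiter-Glo luminescence is then recorded after 30 min at room temperature.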

[6] = qHTS assay for small molecule activators of the heat shock response signaling pathway - cell viability counter screen (AID 743209); note: nearly all actives have a fitted effect of over 50% in size
Summary of the method: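 Quantitative HTS format, Tox21 10K library. HeLa cells carrying an HSE-driven beta-lactamase reporter were treated 5 h at 37 C, then assessed for viability by CellTiter-Glo luminescence.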

[7] = qHTS assay for small molecule activators of the heat shock response signaling pathway (AID 743210; active = well fitted activation curve with a large enough effect in the signal ratio in the repeat runs, with a control signal flat, not every such curve was filed as active; the % refers to the signal ratio;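 note: HeLa cells with beta-lactamase reporter driven by heat shock elements; series mostly up to about 63 µM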)
Summary of the method: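 In HSE-bla HeLa cells, 5 h compound incubation (37 C) precedes addition of LiveBLAzer B/G substrate; after 2.5 h at room temperature, fluorescence intensity indicates reporter induction.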

[8] = qHTS assay to identify small molecule agonists of the peroxisome proliferator-activated receptor delta (PPARd) signaling pathway - cell viability counter screen (AID 743211); note: nearly all actives have a fitted effect of over 55% in size
Summary of the method: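 HEK293H PPARd-bla, 3000 cells/well; 5 h preincubation 37C/5% CO2; cpd in DMSO, 17 h 37C; B/G FRET substrate 2 h RT; CellTiter-Glo 30 min RT, luminescence.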

[9] = qHTS assay to identify small molecule antagonists of the peroxisome proliferator-activated receptor delta (PPARd) signaling pathway - cell viability counter screen (AID 743213); note: nearly all actives have a fitted effect of over 50% in size
Summary of the method: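 CellTiter-Glo was added to PPARd-bla HEK293H wells following 17 h compound treatment in the presence of 300 nM L165041. Luminescence was recorded after 30 min at room temperature.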

[10] = qHTS assay to identify small molecule agonists of the farnesoid-X-receptor (FXR) signaling pathway - cell viability counter screen (AID 743218); note: nearly all actives have a fitted effect of over 45% in size
Summary of the method: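 In GeneBLAzer FXR-UAS-bla HEK 293T cells, compounds act for 16 h at 37 C. Cell viability is then scored in the reporter wells by CellTiter-Glo, 30 min at RT, luminescence.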

[11] = qHTS assay to identify small molecule antagonists of the farnesoid-X-receptor (FXR) signaling pathway - cell viability counter screen (AID 743221; active = well fitted cell-killing curve with a large enough effect in the repeat runs, not every such curve was filed as active; note: nearly all actives have a fitted effect of over 50% in size)
Summary of the method: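 Luminescence from CellTiter-Glo measures cytotoxicity in GeneBLAzer FXR-UAS-bla HEK 293T cells. Cells were exposed to compounds with 50 uM chenodeoxycholic acid (final) for 16 h at 37 C, in wells also used for the reporter readout.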

[12] = molecular target: Vitamin D3 receptor (Homo sapiens) (UniProt P11473); assay: qHTS assay to identify small molecule agonists of the vitamin D receptor (VDR) signaling pathway (AID 743222; calls by dose curve)
Summary of the method: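 Agonist activity measured in VDR-bla reporter cells. Exposure 16 h, 37C, 5% CO2; detection by B/G FRET substrate, 2 h RT.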

[13] = molecular target: Peroxisome proliferator-activated receptor gamma (Homo sapiens) (UniProt P37231); assay: qHTS assay to identify small molecule agonists of the peroxisome proliferator-activated receptor gamma (PPARg) signaling pathway (AID 743094; active = well fitted activation curve with a large enough effect in the signal ratio in the repeat runs, not every such curve was filed as active; the % refers to the signal ratio)
Summary of the method: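 Stably transfected HEK293H cells (GeneBLAzer PPARg UAS-bla) were incubated with test substances for 17 h at 37C after a 5 h pre-incubation; beta-lactamase activity was then detected by FRET substrate fluorescence.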

[14] = molecular target: Peroxisome proliferator-activated receptor gamma (Homo sapiens) (UniProt P37231); assay: qHTS assay to identify small molecule antagonists of the peroxisome proliferator-activated receptor gamma (PPARg) signaling pathway (AID 743191; calls by dose curve; note: series mostly up to about 63 µM; nearly all actives have a fitted effect of over 30% in size)
Summary of the method: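 Beta-lactamase reporter under UAS control in HEK293H PPARg-bla cells; compound treatment 17 h at 37C. Read-out: fluorescence intensity after 1 h room-temperature incubation with LiveBLAzer B/G FRET substrate.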

[15] = qHTS assay for small molecule agonists of the antioxidant response element (ARE) signaling pathway (AID 743202; active = well fitted activation curve with a large enough effect in the signal ratio in the repeat runs, not every such curve was filed as active; the % refers to the signal ratio)
Summary of the method: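 An ARE-responsive beta-lactamase gene stably integrated in HepG2 cells serves as reporter. After 5 h plating and 16 h compound incubation at 37 C, fluorescence of the B/G FRET substrate was measured.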

[16] = molecular target: Peroxisome proliferator-activated receptor delta (Homo sapiens) (UniProt Q03181); assay: qHTS assay to identify small molecule agonists of the peroxisome proliferator-activated receptor delta (PPARd) signaling pathway (AID 743212; calls by dose curve)
Summary of the method: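 HEK293H UAS-bla reporter cells, human PPARd system; compounds delivered in DMSO after 5 h plating, then at 37 C. Beta-lactamase FRET read, 2 h RT substrate step.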

[17] = molecular target: Peroxisome proliferator-activated receptor delta (Homo sapiens) (UniProt Q03181); assay: qHTS assay to identify small molecule antagonists of the peroxisome proliferator-activated receptor delta (PPARd) signaling pathway (AID 743215; active = well fitted inhibition curve with a large enough effect in the signal ratio in the repeat runs, not every such curve was filed as active; the % refers to the signal ratio;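 note: cells stimulated with agonist L165041 at 300 nM final during compound exposure; series mostly up to about 62 µM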)
Summary of the method: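 Antagonist-mode beta-lactamase reporter screen: HEK293H cells with UAS-bla under PPARd control, stimulated by 300 nM L165041 (final) alongside test compound for 17 h at 37 C, then FRET fluorescence after 2 h substrate incubation.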

[18] = molecular target: Vitamin D3 receptor (Homo sapiens) (UniProt P11473); assay: qHTS assay to identify small molecule antagonists of the vitamin D receptor (VDR) signaling pathway (AID 743223; active = well fitted inhibition curve with a large enough effect in the signal ratio in the repeat runs, not every such curve was filed as active; the % refers to the signal ratio)
Summary of the method: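 Antagonist mode uses 1alpha,25-dihydroxyvitamin D3 at 3 nM final as stimulus. VDR-bla cells receive compounds in DMSO, incubate 16 h at 37C, then a beta-lactamase FRET substrate for 2 h at room temperature before fluorescence measurement.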

[19] = molecular target: Bile acid receptor (Homo sapiens) (UniProt Q96RI1); assay: qHTS assay to identify small molecule antagonists of the farnesoid-X-receptor (FXR) signaling pathway (AID 743217; active = well fitted inhibition curve with a large enough effect in the signal ratio in the repeat runs, not every such curve was filed as active; the % refers to the signal ratio)
Summary of the method: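 Beta-lactamase reporter under UAS control in HEK 293T cells; compound exposure 16 h at 37 °C in the presence of chenodeoxycholic acid (50 uM final); signal from B/G FRET substrate after 2 h at room temperature.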

[20] = molecular target: Bile acid receptor (Homo sapiens) (UniProt Q96RI1); assay: qHTS assay to identify small molecule agonists of the farnesoid-X-receptor (FXR) signaling pathway (AID 743220; active = well fitted activation curve with a large enough effect in the signal ratio in the repeat runs, not every such curve was filed as active; the % refers to the signal ratio)
Summary of the method: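 Beta-lactamase reporter under UAS control in GeneBLAzer FXR HEK 293T cells (5000/well) measured with LiveBLAzer FRET substrate after 2 h at room temperature. Compound exposure lasted 16 h at 37C.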

Measured: Potency

Chain of Peroxisome proliferator-activated receptor gamma (Homo sapiens) (P37231 whole entry, looked up): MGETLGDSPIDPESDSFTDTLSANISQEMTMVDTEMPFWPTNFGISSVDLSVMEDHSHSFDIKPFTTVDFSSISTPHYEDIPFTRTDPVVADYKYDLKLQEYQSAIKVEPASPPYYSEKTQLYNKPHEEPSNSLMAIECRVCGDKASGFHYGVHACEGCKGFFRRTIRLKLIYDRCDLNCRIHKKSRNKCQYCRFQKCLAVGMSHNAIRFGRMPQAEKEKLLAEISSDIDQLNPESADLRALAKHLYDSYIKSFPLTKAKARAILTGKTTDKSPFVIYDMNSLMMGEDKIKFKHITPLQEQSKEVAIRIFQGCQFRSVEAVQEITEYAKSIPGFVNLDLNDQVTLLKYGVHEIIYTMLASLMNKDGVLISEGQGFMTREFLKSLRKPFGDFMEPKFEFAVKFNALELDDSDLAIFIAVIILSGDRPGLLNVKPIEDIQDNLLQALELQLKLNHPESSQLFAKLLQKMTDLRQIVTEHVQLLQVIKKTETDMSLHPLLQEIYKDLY
Chain of Bile acid receptor (Homo sapiens) (Q96RI1 whole entry, looked up): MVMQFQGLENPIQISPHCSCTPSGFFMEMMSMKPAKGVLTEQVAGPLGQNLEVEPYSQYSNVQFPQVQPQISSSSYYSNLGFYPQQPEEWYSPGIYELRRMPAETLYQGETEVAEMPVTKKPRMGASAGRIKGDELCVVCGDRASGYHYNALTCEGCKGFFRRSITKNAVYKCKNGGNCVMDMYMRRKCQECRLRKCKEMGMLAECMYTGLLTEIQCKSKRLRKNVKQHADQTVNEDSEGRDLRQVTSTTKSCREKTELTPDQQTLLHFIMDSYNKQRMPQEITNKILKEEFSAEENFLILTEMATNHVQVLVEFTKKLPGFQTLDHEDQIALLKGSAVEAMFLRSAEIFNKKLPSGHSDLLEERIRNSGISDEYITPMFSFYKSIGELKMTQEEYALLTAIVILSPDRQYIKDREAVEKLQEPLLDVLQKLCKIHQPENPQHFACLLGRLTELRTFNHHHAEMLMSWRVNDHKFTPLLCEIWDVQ
Chain of Vitamin D3 receptor (Homo sapiens) (P11473 whole entry, looked up): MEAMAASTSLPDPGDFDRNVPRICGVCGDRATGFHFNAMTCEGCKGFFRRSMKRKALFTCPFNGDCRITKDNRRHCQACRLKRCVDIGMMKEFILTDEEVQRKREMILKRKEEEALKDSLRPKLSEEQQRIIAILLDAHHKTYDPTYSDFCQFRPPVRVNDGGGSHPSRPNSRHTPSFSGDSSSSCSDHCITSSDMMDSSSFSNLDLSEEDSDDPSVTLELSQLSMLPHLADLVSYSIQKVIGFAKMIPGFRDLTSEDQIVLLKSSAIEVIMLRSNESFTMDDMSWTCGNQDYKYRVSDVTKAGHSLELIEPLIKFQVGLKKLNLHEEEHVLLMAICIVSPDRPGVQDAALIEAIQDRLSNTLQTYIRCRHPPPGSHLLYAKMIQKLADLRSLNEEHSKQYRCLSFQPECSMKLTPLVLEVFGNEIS
Chain of Aryl hydrocarbon receptor (Homo sapiens) (P35869 whole entry, looked up): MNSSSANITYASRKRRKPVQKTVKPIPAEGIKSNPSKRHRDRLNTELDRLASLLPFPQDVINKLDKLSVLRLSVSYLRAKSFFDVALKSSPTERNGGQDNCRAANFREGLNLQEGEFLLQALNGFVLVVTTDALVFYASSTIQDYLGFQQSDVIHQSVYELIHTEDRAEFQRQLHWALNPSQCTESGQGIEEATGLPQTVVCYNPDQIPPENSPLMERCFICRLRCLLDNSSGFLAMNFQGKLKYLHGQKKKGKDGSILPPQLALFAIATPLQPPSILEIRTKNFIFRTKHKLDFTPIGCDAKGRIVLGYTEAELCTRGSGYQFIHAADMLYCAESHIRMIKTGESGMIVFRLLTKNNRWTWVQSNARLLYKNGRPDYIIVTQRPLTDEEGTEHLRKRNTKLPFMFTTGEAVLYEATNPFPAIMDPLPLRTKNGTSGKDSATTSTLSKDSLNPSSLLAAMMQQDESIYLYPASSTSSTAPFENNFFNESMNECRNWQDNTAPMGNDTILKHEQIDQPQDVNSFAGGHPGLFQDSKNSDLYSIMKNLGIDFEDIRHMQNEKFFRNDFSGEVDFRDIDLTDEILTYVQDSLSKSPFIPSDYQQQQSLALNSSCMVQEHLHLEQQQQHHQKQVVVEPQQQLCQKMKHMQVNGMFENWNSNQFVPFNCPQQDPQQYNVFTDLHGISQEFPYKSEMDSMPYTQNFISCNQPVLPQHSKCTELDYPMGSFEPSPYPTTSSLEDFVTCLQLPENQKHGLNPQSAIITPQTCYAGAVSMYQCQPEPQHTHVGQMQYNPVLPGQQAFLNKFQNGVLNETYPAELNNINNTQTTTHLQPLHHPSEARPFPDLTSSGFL
Chain of Peroxisome proliferator-activated receptor delta (Homo sapiens) (Q03181 whole entry, looked up): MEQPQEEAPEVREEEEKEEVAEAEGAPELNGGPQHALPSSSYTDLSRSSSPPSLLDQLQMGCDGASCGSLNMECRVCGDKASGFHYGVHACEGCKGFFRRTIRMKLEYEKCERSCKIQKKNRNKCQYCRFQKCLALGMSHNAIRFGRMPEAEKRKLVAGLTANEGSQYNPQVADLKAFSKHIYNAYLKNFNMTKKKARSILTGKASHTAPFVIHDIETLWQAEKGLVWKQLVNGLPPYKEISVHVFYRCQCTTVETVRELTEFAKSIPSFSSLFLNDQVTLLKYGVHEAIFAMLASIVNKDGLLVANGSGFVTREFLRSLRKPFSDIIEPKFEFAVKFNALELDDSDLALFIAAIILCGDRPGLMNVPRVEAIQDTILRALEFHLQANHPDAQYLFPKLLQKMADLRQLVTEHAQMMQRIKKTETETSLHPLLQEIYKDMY

CO
inactive: [1] | [2] | [3] | [4] | [5] | [6] | [7] | [8] | [9] | [10] | [11] | [12]

CC(C)COC(=O)c1ccccc1O
inactive: [1] | [3] | [13] | [14] | [4] | [15] | [5] | [6] | [7] | [8] | [16] | [9] | [17] | [10] | [11] | [12] | [18]

Nc1ccc2cc(S(=O)(=O)O)ccc2c1
inactive: [1] | [2] | [4] | [5] | [6] | [7] | [8] | [16] | [9] | [17] | [19] | [10] | [20] | [11] | [12] | [18]

CC12CCC(CC1=O)C2(C)C (stereo unspecified)
inactive: [1] | [2] | [3] | [4] | [5] | [6] | [7] | [8] | [16] | [9] | [17] | [11] | [18]

CN(C)CCOC(c1ccc(Cl)cc1)c1ccccn1 (stereo unspecified)
inactive: [1] | [2] | [3] | [13] | [4] | [6] | [7] | [8] | [16] | [9] | [17] | [11] | [12]

CCCOCC(C)OCC(C)O (stereo unspecified)
inactive: [1] | [2] | [3] | [4] | [5] | [6] | [7] | [8] | [9] | [19] | [10] | [20] | [11] | [12] | [18]

C=C[Si](OC)(OC)OC
inactive: [1] | [3] | [13] | [14] | [4] | [15] | [5] | [6] | [7] | [8] | [16] | [9] | [17] | [10] | [11] | [12] | [18]

NS(=O)(=O)c1cc2c(cc1C(F)(F)F)NC(Cc1ccccc1)NS2(=O)=O (stereo unspecified)
inactive: [1] | [2] | [3] | [13] | [4] | [5] | [6] | [7] | [8] | [16] | [9] | [11] | [12] | [18]

CC1=CCC2C(C1)C2(C)C (stereo unspecified)
inactive: [1] | [2] | [3] | [13] | [4] | [5] | [6] | [8] | [16] | [9] | [19] | [10] | [20] | [11] | [12]

CCCc1ccc(N)cc1
inactive: [1] | [3] | [13] | [14] | [4] | [15] | [5] | [6] | [7] | [8] | [16] | [9] | [17] | [10] | [11] | [12] | [18]

C1CCCCCCCCCCC1
inactive: [1] | [2] | [3] | [4] | [5] | [6] | [7] | [16] | [9] | [17] | [10] | [11] | [18]

O=C(O)C(O)[C@H](O)[C@@H](O)[C@H](O)[C@H](O)CO (stereo partly specified)
inactive: [1] | [3] | [13] | [14] | [4] | [5] | [6] | [7] | [8] | [19] | [10] | [20] | [11] | [12]

OCC(O)[C@@H](O)[C@H](O)[C@H](O)CO[C@H]1O[C@H](CO)[C@@H](O)[C@H](O)[C@H]1O (stereo partly specified)
inactive: [1] | [3] | [13] | [4] | [15] | [5] | [6] | [7] | [8] | [16] | [9] | [17] | [10] | [11]

O=[N+]([O-])c1ccc(CCO)cc1
inactive: [1] | [3] | [13] | [4] | [15] | [5] | [6] | [7] | [8] | [16] | [9] | [17] | [19] | [10] | [20] | [11] | [12] | [18]

CCCCCCCCCCCCCCCCCC(=O)OCCCCCCCCCCCCCC(C)C
inactive: [1] | [3] | [13] | [14] | [4] | [5] | [6] | [7] | [8] | [16] | [9] | [17] | [10] | [11] | [18]

Nc1cc(C(Cl)=C(Cl)Cl)c(S(N)(=O)=O)cc1S(N)(=O)=O
inactive: [1] | [3] | [13] | [4] | [15] | [5] | [6] | [7] | [8] | [9] | [10] | [11]

C=C(C)C1CC=C(C)C(O)C1 (stereo unspecified)
inactive: [1] | [3] | [13] | [4] | [15] | [5] | [6] | [7] | [8] | [16] | [9] | [17] | [10] | [11]

NC(CS)C(=O)O (stereo unspecified)
inactive: [1] | [3] | [13] | [14] | [4] | [5] | [6] | [7] | [8] | [16] | [17] | [10] | [11]

NC(=O)c1ncn([C@@H]2O[C@H](CO)[C@@H](O)[C@H]2O)c1N
inactive: [1] | [3] | [13] | [14] | [4] | [5] | [6] | [7] | [8] | [9] | [10] | [11] | [12] | [18]
